High-throughput results deposited in PubChem BioAssay by National Center for Advancing Translational Sciences (NCATS).
HP1b binding inh: inhibitors of HP1-beta chromodomain binding to methylated histone tails; P83916; AlphaScreen HP1-beta / biotin-H3K9me3 peptide binding; Potency, µM (doses to about 114 µM), for the others: top-dose activity change, negative = inhibition, usual class: inhibitors; actives 0.56% (n = 390,000); note: nearly all actives have a fitted effect of over 70% in size
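HP1-beta protein (50 nM final) preincubated 30 min at room temperature with biotinylated H3(1-18)K9me3 peptide (50 nM) in PBS pH 7.4, 0.01% Tween-20, then compound added for 30 min. AlphaScreen streptavidin donor/nickel chelate acceptor beads (10 ug/mL final), 30 min dark, luminescence read.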
G9a block: G9a (human) methyltransferase inhibition; Q96KQ7; G9a H3K9 monomethylation, AlphaScreen, 2 h; Potency, µM (titrated, usually from 102 µM), without a hit: at the top dose activity, negative = inhibition, usual class: inhibitors; actives 8.8% (n = 350,000); AID 504332; note: % is set by controls: 0 for no effect and ±100 for the full control effect; nearly all actives have a fitted effect of over 75% in size
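Quantitative HTS format: methyltransferase activity on a biotin-tagged H3K9 peptide is measured by AlphaScreen, using a rabbit anti-monomethyl-H3K9 antibody with streptavidin donor and anti-IgG acceptor beads. Final levels are 20 nM enzyme, 500 nM peptide, 20 uM SAM; 2 h RT.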
PLK1 PBD block: inhibitors of human PLK1 polo-box domain binding; Potency, µM, for inactives: max response, negative = inhibition, most hits filed as inhibitors; Plk1 PBD binding of FITC phosphopeptide, fluorescence polarization; actives 2.8% (n = 360,000); note: series mostly up to about 57 µM; % is set by controls: 0 for no effect and ±100 for the full control effect; nearly all actives have a fitted effect of over 65% in size
BAZ2B inh: inhibitors of human BAZ2B bromodomain; Q9UIF8; AlphaScreen BAZ2B-H3K14Ac peptide displacement; Potency, µM (series often up to 114 µM), for inactives: at the highest dose activity change, negative = inhibition, actives largely listed as inhibitors; actives 4.4% (n = 360,000); AID 504333; note: % is set by controls: 0 for no effect and ±100 for the full control effect; nearly all actives have a fitted effect of over 60% in size
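AlphaScreen displacement of biotin-H3(5-23)K14Ac peptide (50 nM final) from BAZ2B (50 nM final) in PBS pH 7.4, 0.01% Tween-20; complex preformed 30 min RT, then compounds (top 110 uM) 30 min RT, beads 20 min dark.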
JMJD2A Tudor: blocks the human JMJD2A Tudor domain. AlphaScreen JMJD2A-Tudor / H3K4me3 peptide binding. AID 504339. O75164. actives 4.4% (n = 390,000). Potency, µM (doses to about 114 µM), inactives show at the top dose activity change, negative = inhibition, usual class: inhibitors; note: % is set by controls: 0 for no effect and ±100 for the full control effect; nearly all actives have a fitted effect of over 50% in size
Sfp inh: blocks B. subtilis Sfp PPTase activity; Q9F4F7; actives 3.5% (n = 310,000); Biochemical Sfp PPTase activity, qHTS; Potency, µM, inactives show largest response in the series, negative = inhibition, hits mostly inhibitors; AID 1490;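 note: the enzyme is Sfp with the accession as filed and its product quenches rhodamine fluorescence; 0% = enzyme reaction without inhibitor and -100% = no enzyme wells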
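Step 1, compound plus 15 nM Sfp-PPTase, 15 min, room temperature. Step 2, add rhodamine-CoA (5 uM) and BHQ-2-YbbR (12.5 uM). Step 3, read 525/598 nm fluorescence at 0 and 30 min.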
* = called active by the depositor; ? = inconclusive; · = not tested or not shown; [ ] = another dose, or the depositor's remark. In the library only some 12% were active in any assay of this set; here they are far more common. Calls come from the whole dose curve; as a rule, active = well fitted curve in the direction sought with a large enough effect; inconclusive = small, poorly fitted or top-dose-only effect, or another doubt; inactive = no such curve, though single readings can be large; an effect the other way counts as inactive or inconclusive. Potency is the fitted concentration of half-maximal effect.

SMILES | HP1b binding inh | G9a block | PLK1 PBD block | BAZ2B inh | JMJD2A Tudor | Sfp inh
CCn1cc(S(=O)(=O)c2ccccc2)c(=O)c2cc(F)c(N3CCCC3)cc21 | 18% | 11%[59 µM] | · | 1% | 0% | ·
COc1ccc(-c2[nH]ncc2CN(CC2CCC(=O)N2)C(C)C)cc1F (stereo not given) | -14%[57 µM] | ? | 27µM* | -10% | ? | 8%
CCn1nc(NC(=O)c2ccncc2)c2cc3ccc(C)cc3nc21 | 57% | 1% | -8% | 4% | -13% | 10%
O=C(Nc1cccc([N+](=O)[O-])c1)Nc1cccs1 | -8% | 40µM* | -17% | ? | ? | -27%
CC(C)C(=O)Nc1cccc(NC(=S)NC(=O)c2ccccc2Cl)c1 | 34% | -50%[59 µM] | -9% | -22% | -30% | 4%
Fc1ccccc1N1CCN(C(c2ccccn2)c2nnnn2C2CCCCC2)CC1 (stereo not given) | 16% | 14µM* | -2% | 79µM* | -28% | -23%
CCc1nc2ccc(C(=O)N3CCCCC3)cn2c1N(CCC(C)C)CCN(C)C | · | · | -5% | · | · | ·
COc1cc(/C=C2\C(=N)N3N=C(S(=O)(=O)CC(C)C)SC3=NC2=O)ccc1OC(=O)c1ccco1 | · | -11%[59 µM] | · | -32% | · | -5%
Cc1cc(C)n2cc(CSc3ccc(Br)cc3)nc2n1 | 22% | -16% | -10% | ? | -28% | -1%
CN(Cc1cccnc1)C(=O)CC1C(=O)NCCN1Cc1ccc(-c2ccccc2)cc1 (stereo not given) | 23% | 50µM* | -14% | · | -24% | -9%
Cc1ccccc1Nc1nnc(SCC(=O)N(C)C2CCS(=O)(=O)C2)s1 (stereo not given) | 25% | 32µM* | -2% | -2% | 2% | 9%
Cn1cc(-c2nc3cncnc3n(CCN)c2=O)c2ccccc21 | · | 7%[0.501 µM] | · | · | · | -7%
COc1ccc(NC(=O)Cn2c(=O)n(-c3ccc(C)cc3)c(=O)c3c2c2cc(C)ccc2n3C)cc1 | 29% | -12%[59 µM] | · | -31% | -13% | ·
COc1ccc(NCN2C(=O)CCC2=O)cc1 | -19% | ? | 24µM* | -4% | -21%[11.4 µM] | 14%
CCc1nc(Nc2ccccc2OC)c2oc3ccccc3c2n1 | 56% | 50µM* | -3% | -3% | 4% | -21%
C=CCNC(=S)NC(=O)c1csc([N+](=O)[O-])c1 | -15% | 25µM* | -16% | -21% | -31% | 56µM*
COc1cccc(-c2nc(NCc3cccnc3)c3ccccc3n2)c1 | · | -2%[0.501 µM] | · | · | · | 0%
CC(NC(=O)c1ccc([N+](=O)[O-])o1)C1CC2CCC1C2 (stereo not given) | 20%[57 µM] | · | 1% | · | -16% | ·
CCOC(=O)c1c(NC(=O)c2nc(SCC)ncc2Cl)sc2c1CCCC2 | 26% | 6%[59 µM] | · | -3% | -16% | ·
COc1ccc(NC(=O)N2CCC3(CC2)CCN(S(C)(=O)=O)CC3)cc1 | · | -1%[12.7 µM] | · | · | · | 24%
Cc1onc(-c2ccccc2Cl)c1C(=O)NCc1nc(-c2ccccc2)no1 | 38% | ? | -2% | 5% | -6% | 89µM*
O=c1c2ccccc2nnn1CSc1nnc2sc3ccccc3n12 | · | 7.1µM* | · | -4% | · | -9%
CCSc1nc2c(c(=O)[nH]c(=O)n2C)n1CC(O)COc1ccccc1 (stereo not given) | 48% | 9% | 5% | · | -14% | 10%
C=C(C)[C@]12C[C@@H](C)[C@@]34OC(Cc5ccccc5)(O[C@@H]1[C@@H]3C=C(COC(=O)Cc1cc(OC)c(O)cc1I)C[C@]1(O)C(=O)C(C)=C[C@@H]41)O2 | · | 22%[59 µM] | · | · | · | 16%
CC1=NN(C(N)=S)C(=O)C1N=Nc1ccc(F)cc1 (stereo not given) | 39% | ? | ? | 0% | -14% | -26%
SMILES | HP1b binding inh | G9a block | PLK1 PBD block | BAZ2B inh | JMJD2A Tudor | Sfp inh
COc1cc(-c2nnc(NC(=O)CS(=O)(=O)c3ccc(C)cc3)o2)cc(OC)c1OC | 31% | 10% | 1% | 45µM* | 25µM* | ·
CN(C)c1ccc(C(CNS(=O)(=O)c2ccc3ccccc3c2)N2CCOCC2)cc1 (stereo not given) | ? | 14%[0.501 µM] | -8% | 50µM* | ? | ·
COc1ccccc1NCCC(=O)OCC(=O)NC1CC1 | 36% | 27%[59 µM] | -1% | -7% | -6% | -10%
C/C=C\C=C/C(=O)Nc1cccc(C2=NOC3(C2)C[C@H](C(N)=O)N(C(=O)Cc2ccc([N+](=O)[O-])cc2)C3)c1 (stereo not given in full) | ? | ? | -25% | -22% | 79µM* | 13µM*
O=C(Nc1nc2ccc(F)cc2s1)c1nc(S(=O)(=O)Cc2ccccc2F)ncc1Cl | 94% | 33%[59 µM] | · | -11% | -26% | ·
CCc1nnc(NS(=O)(=O)c2ccc(NS(=O)(=O)c3ccccc3[N+](=O)[O-])cc2)s1 | 20% | ? | 24µM* | -7% | -4% | -9%
N#Cc1c(N)oc(-c2ccc3c(c2)OCO3)c1-c1ccc2c(c1)OCO2 | 2% | 50µM* | -16% | ? | -32% | 4%
Cc1ccc(NS(=O)(=O)c2cc3c(cc2F)NC(=O)CC3)cc1C | · | · | · | · | -7% | ·
NCCCC[C@H](NC(=O)CNC(=O)[C@@H]1CCCN1C(=O)[C@H](Cc1ccc(O)cc1)NC(=O)CN)C(=O)N[C@@H](Cc1ccccc1)C(=O)O | · | · | · | · | · | 4%
O=[N+]([O-])c1cccc(S(=O)(=O)Nc2cccc(-c3ccc(N4CCCC4)nn3)c2)c1 | 9% | -5%[0.501 µM] | -11% | -6% | -33% | ·
COC(=O)CCC(=O)Nc1ccc(NC(=O)CCC(=O)OC)cc1 | 57% | ? | -2% | 13% | -1% | -4%
O=C(NCCc1ccccc1)c1ccc(CSc2nc3ccncc3n2Cc2ccccc2F)cc1 | 52% | ? | · | -4% | -16% | ·
COC(=O)c1nnc(-c2ccccc2)c(-c2ccccc2)n1 | 5% | 32µM* | -10% | -1% | -19% | -16%
CC(=O)N(C1=C(Cl)C(=O)c2ccccc2C1=O)C1CCCCC1 | 7.9µM* | · | 3.8µM* | 22µM* | 1.6µM* | 0.79µM*
O=C(Nc1ccc2nc(SCCOc3ccccc3)sc2c1)c1ccc2c(c1)OCO2 | 37% | -3%[59 µM] | · | -8% | -10% | ·
COC(=O)c1c(NC(=O)COC(=O)CNC(=O)c2ccco2)sc(C)c1C | 21% | -1%[59 µM] | -11% | -27% | -5% | 16%
CC1CC(C)CN(CCCOc2ccccc2[N+](=O)[O-])C1 (stereo not given) | ? | 14µM* | -11% | -30% | 32µM* | -68%
C/C=C(\C)C(=O)Nc1cccc(C2=NOC3(C2)C[C@@H](C(N)=O)N(C(=O)/C(C)=C/C)C3)c1 (stereo not given in full) | 47% | -41%[59 µM] | 4% | -13% | -9% | 8%
COc1ccc(Nc2nc(OC)nc(OC)n2)cc1 | 29% | 25% | 0% | 0% | -10% | -3%
